Source: PMC5540273 (PLoS ONE, 2017)

Assays:
Conditions in all cases: concentration: 1 μM,replicates: in singlicate; n = 1
[1] = system: RIOK1
[2] = system: RIOK2
[3] = system: RIOK3
[4] = system: RIPK1
[5] = system: RIPK2
[6] = system: RIPK4
[7] = system: RIPK5
[8] = system: ROCK1
[9] = system: ROCK2
[10] = system: ROS1
[11] = system: RPS6KA4(Kin.Dom.1-N-terminal)
[12] = system: RPS6KA4(Kin.Dom.2-C-terminal)
[13] = system: RPS6KA5(Kin.Dom.1-N-terminal)
[14] = system: RPS6KA5(Kin.Dom.2-C-terminal)
[15] = system: T1, RSK1(Kin.Dom.1-N-terminal)
T1 construct: gene RPS6KA1

[16] = system: T2, RSK1(Kin.Dom.2-C-terminal)
T2 construct: gene RPS6KA1

[17] = system: T3, RSK2(Kin.Dom.1-N-terminal)
T3 construct: gene RPS6KA3

[18] = system: T4, RSK2(Kin.Dom.2-C-terminal)
T4 construct: gene RPS6KA3

[19] = system: T5, RSK3(Kin.Dom.1-N-terminal)
T5 construct: gene RPS6KA2

[20] = system: T6, RSK3(Kin.Dom.2-C-terminal)
T6 construct: gene RPS6KA2
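Note: KINOMEscan kinase panel screen.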

| Compound | %Inh [1] | %Inh [2] | %Inh [3] | %Inh [4] | %Inh [5] | %Inh [6] | %Inh [7] | %Inh [8] | %Inh [9] | %Inh [10] | %Inh [11] | %Inh [12] | %Inh [13] | %Inh [14] | %Inh [15] | %Inh [16] | %Inh [17] | %Inh [18] | %Inh [19] | %Inh [20] |
| --- | --- | --- | --- | --- | --- | --- | --- | --- | --- | --- | --- | --- | --- | --- | --- | --- | --- | --- | --- | --- |
| CNC(=O)c1ccccc1Sc1ccc2c(/C=C/c3ccccn3)n[nH]c2c1 | 2% | 0% | 0% | 12% | 22% | 0% | 11% | 5% | 17% | 45% | 0% | 0% | 0% | 0% | 0% | 0% | 0% | 0% | 11% | 6% |
| O=C(NCCNc1ccnc(NCc2ccc(F)cc2)n1)c1cc2ccccc2s1 [GSK1379944] | 28% | 0% | 17% | 0% | 73% | 5% | 0% | 0% | 0% | 7% | 28% | 0% | 24% | 0% | 11% | 0% | 0% | 18% | 20% | 0% |
| Cc1n[nH]c2ccc(-c3cc(OC[C@@H](N)Cc4ccccc4)cnc3-c3ccoc3)cc12.O=C(O)C(F)(F)F.O=C(O)C(F)(F)F [GSK507358] | 93% | 0% | 72% | 0% | 0% | 0% | 0% | 31% | 33% | 0% | 0% | 0% | 42% | 1% | 4% | 0% | 17% | 0% | 12% | 16% |
| Cc1cc(C(=O)Nc2ccc(Oc3ccc4nc(NC(=O)C5CC5)cn4n3)cc2)nn1-c1ccccc1 | 17% | 0% | 41% | 0% | 24% | 0% | 0% | 0% | 0% | 0% | 20% | 0% | 0% | 6% | 0% | 0% | 0% | 49% | 0% | 6% |
| COc1ccc(C[C@@H](CN)NC(=O)c2cc(Br)c(-c3ccnc4[nH]ccc34)s2)cc1.Cl.Cl [GSK1389063] | 89% | 49% | 80% | 0% | 4% | 36% | 28% | 100% | 95.2% | 59% | 68% | 59% | 87% | 21% | 42% | 0% | 90.8% | 0% | 63% | 15% |
| Cc1occc1-c1nc(N)c(OC[C@@H](N)Cc2c[nH]c3ccccc23)cc1-c1cc2c(C)n[nH]c2cn1 [GSK1660450] | 87% | 16% | 59% | 0% | 10% | 4% | 0% | 93.7% | 82% | 4% | 7% | 0% | 72% | 0% | 26% | 18% | 98.1% | 24% | 87% | 0% |
| CCN(CC)CCOc1ccc(Nc2ncc3cc(-c4c(Cl)cccc4Cl)c(=O)n(C)c3n2)cc1 [SB-601273] | 35% | 29% | 92.3% | 100% | 99.7% | 18% | 44% | 25% | 50% | 50% | 0% | 0% | 0% | 36% | 19% | 51% | 45% | 47% | 29% | 0% |
| Cl.Cl.NC[C@H](CC1CCCCC1)NC(=O)c1cc(Br)c(-c2ccnc3[nH]ccc23)s1 [GSK1581427] | 100% | 66% | 80% | 0% | 0% | 20% | 5% | 100% | 99.1% | 17% | 56% | 5% | 50% | 13% | 26% | 64% | 49% | 5% | 38% | 0% |
| Cc1cc2cn[nH]c2cc1-c1cccc2c(N)c(C(N)=O)nnc12 | 100% | 77% | 73% | 0% | 4% | 84% | 74% | 70% | 68% | 80% | 92.6% | 12% | 51% | 2% | 48% | 15% | 58% | 0% | 26% | 2% |
| C[C@H]1Oc2cc(cnc2N)-c2c(nn(C)c2C#N)CN(C)C(=O)c2ccc(F)cc21 | 0% | 0% | 0% | 12% | 0% | 0% | 89% | 0% | 0% | 98.5% | 3% | 0% | 16% | 1% | 0% | 0% | 0% | 0% | 5% | 14% |
| Cc1ccc2c(-c3ccncc3)c(-c3ccc(F)cc3)nn2c1.Cl [GW461484] | 0% | 0% | 19% | 0% | 55% | 0% | 0% | 14% | 5% | 0% | 18% | 0% | 0% | 15% | 0% | 52% | 0% | 1% | 1% | 0% |
| Cl.Cl.Nc1nc(-c2ccc3c(N)n[nH]c3c2)cc(N2CCCC(NC(=O)c3ccccc3)C2)n1 (centres unmarked) [GSK2286775] | 96.5% | 9% | 99.3% | 4% | 8% | 39% | 5% | 2% | 30% | 0% | 0% | 0% | 0% | 4% | 20% | 10% | 6% | 0% | 32% | 16% |
| CCn1c(-c2nonc2N)nc2c(C#CC(C)(C)O)nc(OCCN)cc21.Cl.Cl [GSK902056] | 0% | 8% | 0% | 0% | 0% | 0% | 4% | 18% | 0% | 2% | 0% | 79% | 23% | 38% | 0% | 0% | 10% | 22% | 19% | 0% |
